Compounds with a hit are over-represented: about 7.5% of the library has one in this group of screens.
NPC1 prom act: activators of NPC1 promoter; AID 485313; Huh7 NPC1 promoter luciferase reporter, 24 h; Potency, µM (top dose mostly 9.22 µM), for inactives: at the top dose activation, usual class: activators; 2.4% of 320,000 active; also: % of control where 0% means no effect; nearly all actives have a fitted effect of over 60% in size
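In 1536-well qHTS, Huh7 cells harboring an NPC1 promoter–luciferase construct received compound for 24 h; activation was quantified by luminescence following luciferase reagent addition.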
KinaseGlo FLuc: blocks Kinase-Glo luciferase, a counter-screen artifact | 0.28% of 200,000 active | Potency, µM (titrated, usually from 38.3 µM), inactives show at the top dose activity change, negative = inhibition, most hits filed as inhibitors | Kinase-Glo luciferase, ATP luminescence, 8 min; also: % is scaled to controls: 0 for no effect and ±100 for the full control effect; nearly all actives have a fitted effect of over 60% in size
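Inhibition of Kinase-Glo luciferase light generation was assessed at 10 uM ATP in pH 7.2 imidazole buffer, with luminescence measured after eight minutes at ambient temperature.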
Rab9 prom act: Rab9 promoter activation. Huh7 Rab9 promoter-luciferase reporter, luminescence, 24 h. Potency, µM (series often up to 9.22 µM), without a hit: at the highest dose activation, negative = inhibition, usual class: activators. 2.8% of 320,000 active; also: % of control where 0% means no effect; nearly all actives have a fitted effect of over 60% in size
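Luminescence from Amplite-detected luciferase (10 minutes, ambient) reports Rab9 promoter activation. Before that, stable Rab9-luciferase Huh7 cells (1500/well, reduced-serum OP-MEM I plus 10% FBS) were exposed to compound for 24 hours at 37C.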
ELG1 genotoxic: inducers of genotoxicity in HEK293T ELG1-luciferase cells; HEK293T ELG1-luciferase reporter, luminescence, 16 h; Potency, µM (doses to about 46 µM), for the others: at the top dose activity change, positive = activation, most hits filed as activators; 1.3% of 330,000 active; AID 504466; also: % of control where 0% means no effect; nearly all actives have a fitted effect of over 60% in size
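Luminescence read-out: rising ELG1-luciferase signal, reflecting elevated ELG1 protein under genetic stress, flags genotoxic compounds. Cells were treated for 16 hr at 37 °C before ONE-Glo detection.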
SMN2 splice enh: increases expression of the SMN2 splice variant; HEK293 SMN2-luciferase splicing reporter, luminescence, 30-36 h; Potency, µM (highest dose often 46.1 µM), for the others: top-dose activity change, positive = activation, most hits filed as activators; 2.8% of 210,000 active; AID 1458; also: % of control where 0% means no effect; nearly all actives have a fitted effect of over 55% in size
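qHTS luciferase splicing reporter: luminescence rises when SMN2 exon 7 is included in transfected HEK293 cells. Compound exposure lasted 30-36 h at 37C, with 4.5 mM final sodium butyrate as control, followed by a ONE-Glo read.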
FLuc modulator: inhibits or activates purified firefly luciferase, miR-21 counter-screen | P08659 | purified FLuc, Km substrates, luminescence inhibition | Potency, µM (titrated, usually from 57.5 µM), inactives show top-dose activity change, negative = inhibition, most hits filed as inhibitors | AID 588342 | 6.9% of 360,000 active;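 also: plate controls were vehicle for no effect and reference inhibitor for full effect; nearly all actives have a fitted effect of over 55% in size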
Target sequence (P08659 whole entry, looked up): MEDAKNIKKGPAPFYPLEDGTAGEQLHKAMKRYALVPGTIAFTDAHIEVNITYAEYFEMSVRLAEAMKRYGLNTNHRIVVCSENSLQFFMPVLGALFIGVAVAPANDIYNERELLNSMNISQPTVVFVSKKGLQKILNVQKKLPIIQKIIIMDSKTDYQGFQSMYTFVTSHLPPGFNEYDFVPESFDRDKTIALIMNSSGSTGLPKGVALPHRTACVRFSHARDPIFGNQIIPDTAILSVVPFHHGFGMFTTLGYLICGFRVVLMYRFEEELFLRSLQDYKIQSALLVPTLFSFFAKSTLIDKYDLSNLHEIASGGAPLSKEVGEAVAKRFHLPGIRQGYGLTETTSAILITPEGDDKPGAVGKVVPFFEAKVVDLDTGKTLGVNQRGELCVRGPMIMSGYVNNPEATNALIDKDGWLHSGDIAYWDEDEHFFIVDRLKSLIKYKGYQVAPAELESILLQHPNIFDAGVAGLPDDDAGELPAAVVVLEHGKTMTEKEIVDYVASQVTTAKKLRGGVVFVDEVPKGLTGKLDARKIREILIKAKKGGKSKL
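Purified P. pyralis luciferase (10nM final) with 10uM D-luciferin and 10uM ATP (Km levels) in 50mM Tris acetate pH 7.5, 10mM Mg acetate, 0.01% Tween-20, 0.05% BSA; qHTS 6-point titration, ~60 µM downward; luminescence read.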
* hit, by the source's call; ? = inconclusive; / = no result shown; [ ] = remark or other dose. Calls follow the shape of the dose curve; as a rule, active = well fitted curve in the direction sought with a large enough effect; inconclusive = small, poorly fitted or top-dose-only effect, or another doubt; inactive = no such curve, though single readings can be large; an effect the other way counts as inactive or inconclusive. Potency is read from the fitted curve at half-maximal effect.

SMILES	NPC1 prom act	KinaseGlo FLuc	Rab9 prom act	ELG1 genotoxic	SMN2 splice enh	FLuc modulator
O=C(Cc1nc(=O)c2ccccc2s1)Nc1ccccc1	0.71µM*	?	0.32µM*	?	2.5µM*	0.54µM*
O=C(O)c1ccc(/C=N/Nc2cccc(C(F)(F)F)c2)cc1	2.8µM*	0%	2.5µM*	?	10µM*	21µM*
COc1ccc(F)cc1S(=O)(=O)NCC1CCCO1 (stereo unspecified)	-3%	/	-1%	1%	/	0%
Cc1c(Cl)cccc1NS(=O)(=O)c1c(C(=O)N2CCOCC2)c(C)n(C)c1C	-3%	/	-1%	0%[9.26 µM]	/	0%
COc1ccccc1C(=O)Nc1ccc2c(c1)CCCN2C(=O)c1cccs1	0%	/	15%	-7%	/	17µM*
O=C(CCN1C(=O)/C(=C/c2cccs2)SC1=S)Nc1ccc(C(=O)O)c(O)c1	-2%	/	-1%	2%	/	17µM*
CCOC(=O)c1c(S(=O)(=O)NCC(=O)Nc2cc(C)ccc2OC)c(C)n(C)c1C	-3%	/	-5%	-2%	/	1%
O=C(NCc1cccnc1)c1c[nH]c2cc3c(cc2c1=O)OCCO3	-1%	-1%	2%	?	-44%	6µM*
O=C(CSc1nncs1)Nc1nccs1	0%	/	-2%	-2%	/	1%
Nc1nnc(SCC(=O)NNC(=O)c2ccccc2F)s1	/	/	/	1%	/	/
O=C(O)c1cccc(N/N=C/c2ccc(F)c(F)c2)c1	0.28µM*	0%	0.28µM*	?	1.1µM*	0.34µM*
COc1cccc(-c2nn(-c3ccccc3)cc2/C=C\C(=O)c2cccs2)c1	-2%	-5%	-48%	-5%	-74%	7.6µM*
O=C(OCc1nc2ccccc2s1)c1cccc(S(=O)(=O)N2CCOCC2)c1	8%	-4%	9%	?	12%	8.5µM*
Cc1ccc(C)c(C(=O)COC(=O)CCCC(=O)Nc2cc(C(F)(F)F)ccc2Cl)c1	-2%	-1%	0%	-1%	-10%	4.8µM*
Cc1[nH]n(C(N)=S)c(=O)c1N=Nc1cc(C(F)(F)F)ccc1Cl	0%	/	-10%[1.84 µM]	-13%	/	-16%
CN(C)C(=O)c1cc(C(=O)c2ccc(Cl)cc2Cl)c[nH]1	?	/	?	15%	/	15µM*
CC(C)(C)c1ccc(NC(=O)C2=CC=CN3CCS(=O)(=O)N=C23)cc1	30%	/	?	?	/	/
Cc1cccc(OCc2nc(-c3nonc3N)no2)c1C	3.2µM*	1%	?	10µM*	10µM*	?
CC(C)Oc1ccc(/C(O)=C2/C(=O)C(=O)N(CCN(C)C)C2c2ccco2)cc1 (stereo unspecified)	25%	2%	?	?	28%	21µM*
COc1ccc(OC)c(CN2CCN(CC(=O)Nc3ccccc3C(=O)NC3CC3)CC2)c1	-1%	/	-6%	-7%	/	-2%
COC(=O)c1ccc(COC(=O)c2ccc(C)c(S(=O)(=O)N3CCCCC3)c2)cc1	27%	/	?	1%	/	-1%
COc1cc(C(=O)COC(=O)c2ccco2)cc(OC)c1OC	/	/	/	11%	/	/
COc1ccc(Cc2nc(C(=O)Nc3ccc(F)cc3)cs2)cc1	2%	-2%	12%	6%	-32%	?
COc1ccc(-c2nc(C#N)c(N3CCCCC3)o2)cc1	1%	/	1%[1.84 µM]	-4%	/	?
O=C(c1ccc(F)cc1)c1ccc(N2CCCC2)cc1	?	-6%	?	14µM*	/	12µM*
SMILES	NPC1 prom act	KinaseGlo FLuc	Rab9 prom act	ELG1 genotoxic	SMN2 splice enh	FLuc modulator
Cc1ccc2nc(SCC(=O)Nc3ccc4c(c3)OCCO4)[nH]c2c1	-5%	1%	1%	17%	-4%	15µM*
CC(C)C(=O)Nc1ccc(NC(=O)c2cc3ccccc3o2)cc1	22%	-2%	3%[1.84 µM]	?	?	?
Cc1c(CCC(=O)NCc2cccc(Cl)c2)c(=O)oc2c(C)c(O)ccc12	/	/	/	/	2%	0%
Cc1occc1C(=O)Nc1ccc2c(c1)CCC2	3.5µM*	13µM*	4µM*	18µM*	11µM*	9.5µM*
Nc1c(C(=O)Nc2ccc(Cl)cc2F)sc2nc(-c3cccs3)ccc12	/	/	/	/	-7%	-11%
Cc1ccc(OCCOc2cccc3ccc(C)nc23)c([N+](=O)[O-])c1	6%	0%	2%	0%	18%	21µM*
O=C(Cc1ccccc1)NCC(=O)N1CCC1	-3%	/	1%	3%	/	-2%
CCCc1cc(C(=O)Nc2cc(Cl)ccc2O)no1	?	/	?	16µM*	/	11µM*
COc1cc2[nH]c3c(=O)n4c(nc3c2cc1OC)SCCC4	18%	/	?	-2%	/	?
COc1ccc(CSc2nc3ccncc3n2Cc2nc(-c3ccc(OC)c(OC)c3)oc2C)cc1	/	/	/	/	?	4.8µM*
CCCn1ccc2c(OCC(=O)Nc3ccc(F)cc3F)cccc2c1=O	/	/	/	/	/	4%
COc1ccccc1/C=C/C=N/NC(=O)c1ccccn1	2µM*	-4%	1.1µM*	-9%	11µM*	8.5µM*
COc1ccc(C(=O)CSc2ccc(-c3ccc(C)cc3)nn2)cc1	21%	3%	20%	6%	14µM*	11µM*
Cc1cccc(N2CCN(C(=O)C3CCC(=O)N(Cc4ccccc4F)C3)CC2)c1C (stereo unspecified)	2%	/	3%	-5%	/	3%
Cc1cc2nc(-c3ccc(SCc4ccc(C(=O)O)cc4)nc3)[nH]c2cc1C	?	-5%	?	?	/	4.3µM*
COc1ccc(N2CCN(C(=O)c3cc(-c4cccs4)nc4ccccc34)CC2)cc1	1%	4%	-1%	-14%	-11%	?
CCn1c(SCc2ccc(C(=O)Nc3nccs3)cc2)nnc1-c1ccc(N)cc1	12%	-5%	0%	-5%	15%	17µM*
CN1CCN(C(=O)CCN2C(=O)c3ccccc3C2=O)CC1	-1%	-1%	-3%	1%	/	-2%
N#Cc1cccc(CS(=O)(=O)c2nnnn2C2CCCCC2)c1	/	0%	/	/	22%	/
CCc1ccccc1NC(=O)CSc1ncc2c(n1)-c1ccccc1N(Cc1ccc(C)cc1)S2(=O)=O	/	/	/	/	/	-2%
Cc1ccnc2nc(C(=O)Nc3nc4ccccc4s3)nn12	1µM*	/	2.8µM*	?	/	11µM*
Cn1cc(Cl)c(C(=O)N/N=C/c2ccc3c4c(cccc24)CC3)n1	2µM*	/	1.4µM*	?	/	0.54µM*
C/C(=N\OC(=O)c1ccc(Cl)c(Cl)c1)c1sc(C)nc1C	-1%	2%	-2%	1%	-10%	5.4µM*
COc1cccc(CSc2nc3n(n2)C(c2cccs2)C(C(=O)Nc2ccccc2C)=C(C)N3)c1 (stereo unspecified)	/	/	/	/	/	-7%
O=C(Nc1cccc(Oc2ccc(C(=O)O)c(C(=O)O)c2)c1)c1ccc(-c2ccccc2)cc1	1%	/	-4%	-2%	/	1.7µM*
c1ccc(-c2csc(Nc3ncccn3)n2)cc1	0.63µM*	-17%	0.35µM*	1.3µM*	2.5µM*	0.6µM*
CCOc1ccc(NC(=O)CC2CC(C)(C)OC2=O)cc1 (stereo unspecified)	0%	-4%	1%	1%	-3%	-2%

Assay outcomes: PubChem, National Center for Advancing Translational Sciences (NCATS)
